Drawing on ChEMBL document CHEMBL4513216, “Probing the Open Global Health Chemical Diversity Library for Multistage-Active Starting Points for Next-Generation Antimalarials” (ACS Infect Dis, 2020), this text covers INHIBITION for 108 molecules.

The structures appear in SMILES notation. Out of some 69,000 compounds screened, about 8,600 (12%) showed an effect of 50% or more. The full list was thinned out, with strong results kept by preference.

This test relates to Plasmodium berghei. Kind of test: Screen against P. berghei liver stage (PbLuc), transformed with Luciferase, at 10uM. Type of test: functional, HepG2. Conditions: tested at 10 uM.
Consider `c1ccc(Cc2nc(CN3CCCC3Cn3cncn3)cs2)cc1` (stereo not drawn), for which the INHIBITION is given as 23.5%. Next, `CCOC(=O)C1CCN(Cc2csc(-c3ccc(C)o3)n2)CC1`: 0.914%; `CN1CCN(S(=O)(=O)c2cccc(S(=O)(=O)C3CCS(=O)(=O)C3)c2)CC1` (stereo not drawn): 46.7%. As to `CCn1nc(C)cc1C(=O)NCc1noc(C(C)(C)C)n1`, the INHIBITION was 27.5%. With `Cc1cccc(S(=O)(=O)N2C[C@@H]3C[C@@H](c4nc(C)no4)O[C@@H]3C2)c1`, the INHIBITION is 49.4%. For `O=C(NC[C@]12COC[C@H]1CN(Cc1ccncc1)C2)c1ccco1`, the INHIBITION was found to be 18.2%. Next, `CCN(CC(=O)Nc1cc(Cl)ccc1C)C(=O)c1ccncc1`: -10.8%.

Turning to `COCc1cncc2c1CCN(C(=O)c1ccc(C)o1)C2`, the INHIBITION is recorded as 7.11%. The value for `COc1cc(N2CCC3(CC2)CNC(=O)CO3)ncn1` was 16.6%. Take `CCc1cc(NCCc2cccnc2)n2nc(C)c(C)c2n1`: the INHIBITION is -1.6%. Next, `COC(=O)c1cccc(C(=O)N(C)Cc2ccsc2)c1`: 13.8%; `CCN1CCC(c2nc3ccc(NC4CCC4)cn3n2)CC1`: 46.6%; `C[C@@H]1CN(Cc2ccccn2)C[C@]12CCN(Cc1cccnc1)C2=O`: -38.1%. Next, `COCCNC(=O)c1cc(C2CC2)nc2onc(C3CCNC3)c12` (stereo not drawn): 25.1%. The value for `CN(C)CCNc1ccc(-c2nc(-c3ccccc3F)no2)cn1` was 80.7%; that for `Cc1cnc(N2CCn3cc(CNC(=O)CC4CC4)nc3C2)nc1` was 25.6%; that for `CCN(CCn1cccn1)Cc1nc(-c2ccoc2)oc1C` was -31.9%.

For the molecule `CCC(O)Cn1cc(C2=CCN(Cc3ccc(OC)cc3)CC2)cn1` (stereo not drawn), the INHIBITION was determined as -8.97%. The value for `CCN1CCOCC2(CCCN(C(=O)c3ccccc3F)C2)C1` (stereo not drawn) was -60.3%. Regarding `Cc1ccc(CN2CC[C@H](c3nc4cccc(C(N)=O)c4[nH]3)C2)cc1`, the INHIBITION was 59.2%. The value for `CN(CC1CCN(CCO)CC1)CC(O)c1ccc(F)cc1F` (stereo not drawn) was 59.1%.

For `Cc1ncsc1C(=O)NCC1CCC2(CCNCC2)CO1` (stereo not drawn), the INHIBITION is reported as -10.9%. Next, `CCN(CC)Cc1cc(C(=O)N2CCC3(CC2)NCCNC3=O)c(C)o1`: 12.4%; `O=C(NCCNS(=O)(=O)N1CCCCCC1)c1ncccc1O`: -13.6%.

For the molecule `N#Cc1csc(CNCCOc2ncccc2Cl)c1`, the INHIBITION was -23.2%. Next, `Cc1cc(C)c(CNC(=O)N(C)Cc2ccc3c(c2)OCO3)c(=O)[nH]1`: 51.1%; `O=C(CCN1C[C@@H]2CC[C@H]1CN(c1ncccn1)C2)NCc1ccco1`: 6.67%; `Cc1cccc(C(CNC(=O)NCc2cc[nH]n2)N2CCOCC2)c1` (stereo not drawn): 35.95%. For the molecule `Cc1ccc(C(C)NC(=O)CCc2cnn(C)c2)cc1F` (stereo not drawn), the INHIBITION is reported as 33%. With `O=C1CSC(c2ccncc2)c2c(n(C3CCOCC3)[nH]c2=O)N1` (stereo not drawn), the INHIBITION is 52.1%. Next, `CCc1ccc(C(=O)N2CCCC(n3cncn3)C2)o1` (stereo not drawn): 45.1%. The value for `CN1CCN(c2cc(CNC(=O)c3cnccn3)ccn2)CC1` was 35.3%; that for `COCCC1COC2(CCN(C(=O)Cc3ccccc3)CC2)C1` (stereo not drawn) was 28.7%.

For `CC(C)c1cc(=O)[nH]c(-c2ccccc2CN2CCCC2C)n1` (stereo not drawn), the INHIBITION came to 31.8%. The value for `COc1ccc2oc(C(C)NC(=O)NCC(C)(C)C(N)=O)c(C)c2c1` (stereo not drawn) was 42.3%; that for `N#Cc1cccc(CN2CC3(CCCCN3c3cncnc3)CC2=O)c1` (stereo not drawn) was 27.5%. Consider `c1cnc(N2CCC(NCc3cnc(C4CCC4)s3)CC2)nc1`, for which the INHIBITION is -22%. On to `Cc1noc(C)c1CC(=O)N1CCN(Cc2cscn2)CC1`, for which the INHIBITION is reported as 27.94%. The value for `CCSCc1cccc(NCc2cccnc2)c1` was 61.6%. Next, `O=C(Cc1ccccc1)N1Cc2nccn2CC(CN2CCCC2)C1` (stereo not drawn): 11.3%; `CC(C)c1nccn1C1CCCN(C(=O)CN(C)C2CC2)C1` (stereo not drawn): 19.6%; `COCC(=O)N1CCN(C(C)c2ncc(-c3ccccc3)o2)CC1` (stereo not drawn): 40.2%. Next, `CCOC(=O)c1sc2ccsc2c1CNC(=O)CC`: 57.2%. Consider `Cc1nc(-c2nnc[nH]2)sc1C(=O)N1CCCC1Cn1cccn1` (stereo not drawn), for which the INHIBITION was determined as -1.45%. The value for `Cc1ccc(NC2CCN(C(=O)COc3cccc(F)c3)CC2)nn1` was 4.52%; that for `Cc1ccc(S(=O)(=O)NC[C@H]2OC[C@@H](NCc3cccnc3)[C@@H]2O)cc1` was 57%; that for `CS(=O)(=O)NC1CCN(C(=O)c2coc(CN3CCOCC3)c2)CC1` was 34.9%.

As to `Cn1ccnc1CCNS(=O)(=O)c1cccnc1`, the INHIBITION stood at 38.6%. The value for `Cn1nc(C2CCCN(Cc3cccs3)C2)c2nccnc21` (stereo not drawn) was -0.902%; that for `Cc1ccc(N(C)S(=O)(=O)c2cc(C(=O)O)cs2)c(C)c1` was -42.1%; that for `CC1c2cc(F)ccc2CCN1C(=O)c1[nH]c(=O)[nH]c(=O)c1N` (stereo not drawn) was 33.4%. As for `O=C1CC(c2cccs2)Cc2[nH]c(=O)c(C(=O)NC3CCCC3)cc21` (stereo not drawn), the INHIBITION is 59.5%. The value for `O=C(O)c1cc(S(=O)(=O)Nc2cccc3c2OCCO3)ccc1F` was 45.7%. Next, `O=C(CCn1c(C(F)F)cc2cccnc21)NC1CCCCC1`: 14.7%; `NC(=O)CSCC(=O)NC1(c2cccc(Cl)c2)CC1`: 38.6%. The value for `CCNC(=O)C1(Cc2cc(-c3ccccc3)no2)CCCN(C)C1` (stereo not drawn) was 10.9%. `COc1cc(C)sc1C(=O)N1CCCCC1c1ccccn1` (stereo not drawn): the INHIBITION is given as 47.7%. Next, `Cn1c(CN2CCN(CC3CCCO3)CC2)nc2ccccc21` (stereo not drawn): 27.6%; `COCCn1c(-c2cccc(OC)c2)cnc1NC(=O)NC1CCCC1`: 13.5%. The value for `O=C(C1CC=CC1)N1C[C@@H]2CN(Cc3ccsc3)CCO[C@@H]2C1` was 53.2%; that for `Cc1nnc2n1CCN(C(=O)c1cc(C)n(-c3ccccc3)c1C)C2` was 44.3%. As for `CC(=O)c1cc(CN2C[C@@H]3CC[C@H]2CN(S(=O)(=O)N(C)C)C3)cs1`, the INHIBITION was 80.1%. With `Cc1nc(C)n(CC2CCCCN2Cc2cnc(C)s2)n1` (stereo not drawn), the INHIBITION is 30.6%. The value for `CCCc1nnsc1C(=O)N1CCN(CC(O)C2CC2)CC1` (stereo not drawn) was 37.4%; that for `O=C1NC(c2ccccc2)=N[C@@]12CC[C@@H]1CN(CC3CC3)C[C@@H]12` was 44.2%; that for `CCCOC(=O)N1CCCC(c2nnc(CN3CCOCC3)n2C)C1` (stereo not drawn) was 31.2%. Consider `CC(C)[C@@H]1CN(c2ncc(F)cn2)C[C@H]1NC(=O)N(C)C`, for which the INHIBITION is recorded as 23.4%. As for `CCN1CC2(CCN(CCOc3ccc(F)cc3)CC2)CC1=O`, the INHIBITION is recorded as 0.868%.

Take `CN(C)C(=O)NCc1ncn2c1CN(Cc1ccco1)CCC2`: the INHIBITION was 28.2%.

Regarding `CCc1nnc2n1CCN(Cc1ncc(-c3ccc(F)cc3)o1)C2`, the INHIBITION came to -3.235%. The value for `Cc1cc(C)n(CC2CN(CCOc3ccc(C#N)cc3)CCO2)n1` (stereo not drawn) was 51.1%; that for `COCCc1noc(CN(C)c2nc(C)cc(C)n2)n1` was 47.6%; that for `CCc1nc2n(n1)CC(NCc1nnc(C(C)C)o1)CC2` (stereo not drawn) was 60.2%. The value for `CNc1cc(-c2ccc(COCCN)cc2)c2cc[nH]c2n1` was -8%. For the molecule `Cc1nc(CN2CCCC(CCc3cccc(C(F)(F)F)c3)C2)co1` (stereo not drawn), the INHIBITION is 62.4%. The value for `COc1ccccc1CCNC(=O)N(C)C(C)CS(C)(=O)=O` (stereo not drawn) was 38.7%; that for `O=S(=O)(NCc1ccccc1)N(Cc1ccccn1)CC1CCCO1` (stereo not drawn) was -1.91%; that for `CCCc1nc2c(c(C)c(C)n2Cc2ccccn2)c(N)c1CC` was 68.1%. With `CCc1nnc(CNC(=O)CCN2CCN(c3cccc(C)c3)CC2)s1`, the INHIBITION is given as 52.1%. Next, `CC(NC(=O)N1CCC[C@H]1CO)c1noc(-c2ccccc2)n1` (stereo partly drawn): 8.38%; `CNC(=O)c1cn[nH]c1C1CCCN1c1nc(C)cc(C)n1` (stereo not drawn): 34.1%.

Consider `O=C(C1CCCC1)N1C[C@@H](c2ccsc2)[C@@H]2CN(C3CCCC3)CC[C@@H]21`, for which the INHIBITION was 45.2%. The value for `CN(CCc1ccccn1)C(=O)CCC1CCCN(c2ncccn2)C1` (stereo not drawn) was 16.1%; that for `O=C(CO)N1CCc2onc(Cn3cccn3)c2C1` was 51.2%. Turning to `CCC[C@H]1CN(S(=O)(=O)c2cc(C)ccc2C)C[C@@H]1N`, the INHIBITION is reported as 57.2%. Next, `Cc1c(NC(=O)NC(C)CCO)cccc1OC1CCCC1` (stereo not drawn): -16.9%; `CCOCn1cc(NC(=O)C2CCN(S(C)(=O)=O)CC2)cn1`: 38.2%. The value for `OC(CN1CCN(CC2CC2)CC1)c1ccc(Br)cc1` (stereo not drawn) was -63.6%; that for `Cc1cc(C(F)(F)F)n2nc(C3CCCN3C3CCSCC3)cc2n1` (stereo not drawn) was 5.535%. The value for `Cc1nnc2n1CCN(CCOc1cccc(C#N)c1)C2` was 44.1%. As to `O=C(NC1CC1)C1=CC2(CCN(CC3CC3)CC2)c2ccccc21`, the INHIBITION is reported as 37.1%. Next, `CC(C)c1nnc(N2C[C@H]3CC[C@@H](C2)N(Cc2ccccc2)C3)s1`: 87.2%; `Cc1nc(CN2CCCC(N(C)Cc3nc(C)c(C)o3)C2)no1` (stereo not drawn): -31.8%. Take `CCN(CC)c1nc2ccsc2c(=O)n1CCC(=O)NC1CCCC1`: the INHIBITION was 58.4%. Consider `O=C(c1ccsc1)N1CCCC(c2cc(C(F)(F)F)[nH]n2)C1` (stereo not drawn), for which the INHIBITION was 57.2%. Turning to `O=C(NCc1ccco1)[C@H]1CC[C@@H]2[C@@H](CCN2Cc2cccnc2)O1`, the INHIBITION was -66%. The value for `CC(=O)CN1CC2(CCNCC2)COc2ccccc2S1(=O)=O` was 26.3%; that for `CN(C)c1nccc(C2CCN(c3ncccn3)CC2)n1` was 76.8%; that for `CCN1CCC2(CC1)CC(NC(=O)c1csnn1)c1ccccc1O2` (stereo not drawn) was 41.2%. The value for `CN(Cc1ccsc1)C(=O)CN1CCCC1Cn1cccn1` (stereo not drawn) was 63.9%. Next, `COCCNC(=O)[C@H]1CO[C@H]2CCN(Cc3cccs3)C[C@H]2C1`: 38.5%.

As for `CCS(=O)(=O)N1Cc2c(Cn3ccnc3)nn(C(C)C)c2C1`, the INHIBITION is 65.1%. Next, `O=C(C[S+]([O-])Cc1ccc(Cl)cc1Cl)N1CCc2sccc2C1` (stereo not drawn): 21.8%; `O=C(COCC1CCCO1)N(Cc1cccnc1)c1ccc(F)cc1` (stereo not drawn): 53.3%.

As for `COc1ccc(-c2cnc(N(C)C)nc2C2CN(C(C)=O)CCO2)cc1` (stereo not drawn), the INHIBITION turned out to be 7.52%. Next, `c1cc(CNCc2cccc3c2OCCCO3)cc(Cn2cncn2)c1`: 53.1%; `NC(=O)c1ccc(CN2CCCC(O)C2)cc1` (stereo not drawn): -6.32%.

As for `Cn1ccnc1CN1C[C@@H]2[C@@H](C1)OCC(=O)N2CC1CCCC1`, the INHIBITION was found to be 39.8%.
